Some test systems named below: NCI-H23 lung; NCI-H226 lung; NCI-H322M lung; HOP-62 NSCLC; NCI-H460 lung; NCI-H522 lung; 786-0 renal; COLO 205 colon; DU-145 prostate; K-562 leukemia; MALME-3M melanoma; MDA-MB-231 breast; RXF 393 renal; SF-268 CNS; SF-295 CNS; SF-539 CNS; UACC-257 melanoma; M14 melanoma.
Holding throughout (assay): NCI-60 one-dose screen, 48 h (100 = growth as untreated, 0 = no growth, -100 = all killed)
For another assay, the system named is HOP-92 NSCLC. The settings on record: 10 µM unless noted.
For another assay, the system named is A549/ATCC NSCLC. Particulars: 10 µM unless noted.

Where “and” joins values, the source holds several entries; their conditions need not be identical. Equal entries are not always repeated. This is part of a sample that, as a whole, favours compounds with a hit. Of some 83,000 tested, about 20% had one in any assay.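 In brief: 96-well plates, 48 h treatment, single concentration, percent growth endpoint.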 Calls of active or inactive are those of the source. Rule for the calls: active = growth percent below 10; inactive = the rest.

`CC1(C)OB(c2ccc(Cn3cc(F)c(=O)[nH]c3=O)cc2)OC1(C)C`: the growth in the assay on NCI-H23 lung (10 µM) is 94.9% (inactive); in the assay with NCI-H23 lung (50 µM) it was 68.3% (inactive); with NCI-H226 lung (10 µM), 96.9% (inactive); in the assay with NCI-H226 lung (50 µM), 64% (inactive); in the assay with NCI-H322M lung (10 µM), 102% (inactive); with NCI-H322M lung (50 µM) it was 86.4% (inactive). The growth in the assay with HOP-62 NSCLC (10 µM) is 104% (inactive); with HOP-62 NSCLC (50 µM), 63.9% (inactive); with NCI-H460 lung (10 µM) it was 106% (inactive); in the assay on NCI-H460 lung (50 µM) it was 34.2% (inactive); in the assay on NCI-H522 lung (10 µM), 91% (inactive); in the assay on NCI-H522 lung (50 µM) it was 10.3% (inactive). In addition, the growth is 105% (inactive) with 786-0 renal (10 µM); 81.4% (inactive) in the assay with 786-0 renal (50 µM); 120% (inactive) in the assay on COLO 205 colon (10 µM); 36.4% (inactive) in the assay on COLO 205 colon (50 µM); 113% (inactive) with DU-145 prostate (10 µM); 84% (inactive) in the assay with DU-145 prostate (50 µM). Moreover, the growth was 110% (inactive) in the assay with K-562 leukemia (10 µM); 29.7% (inactive) with K-562 leukemia (50 µM); 97.2% (inactive) with MALME-3M melanoma (10 µM); 44.7% (inactive) with MALME-3M melanoma (50 µM); 124% (inactive) with MDA-MB-231 breast (10 µM); 86.1% (inactive) in the assay with MDA-MB-231 breast (50 µM). Further, the growth is 99.7% (inactive) in the assay with RXF 393 renal (10 µM); 59.9% (inactive) in the assay on RXF 393 renal (50 µM); 94.7% (inactive) in the assay with SF-268 CNS (10 µM); 68.7% (inactive) in the assay with SF-268 CNS (50 µM); 102% (inactive) in the assay on SF-295 CNS (10 µM); 85.5% (inactive) in the assay on SF-295 CNS (50 µM). The growth was 101% (inactive) with SF-539 CNS (10 µM); 61.4% (inactive) in the assay on SF-539 CNS (50 µM); 103% (inactive) with UACC-257 melanoma (10 µM); 67.3% (inactive) in the assay on UACC-257 melanoma (50 µM); 103% (inactive) in the assay with M14 melanoma (10 µM); 44.9% (inactive) in the assay with M14 melanoma (50 µM).

For the compound `O=C1c2ccccc2C(=O)N1/N=C/c1ccc2c(c1)OCO2`, the growth with NCI-H23 lung (10 µM unless noted) is 120% (inactive); with NCI-H226 lung (10 µM unless noted), 101% (inactive); in the assay with NCI-H322M lung (10 µM unless noted), 95.1% (inactive); in the assay with HOP-62 NSCLC (10 µM unless noted), 104% (inactive); in the assay with NCI-H460 lung (10 µM unless noted) it was 112% (inactive); in the assay on HOP-92 NSCLC, 74.4% (inactive). Moreover, the growth is 64.5% (inactive) with NCI-H522 lung (10 µM unless noted); 87.7% (inactive) in the assay with A549/ATCC NSCLC; 104% (inactive) with 786-0 renal (10 µM unless noted); 99.5% (inactive) with COLO 205 colon (10 µM unless noted); 116% (inactive) with DU-145 prostate (10 µM unless noted); 99.8% (inactive) with K-562 leukemia (10 µM unless noted). The growth is 110% (inactive) in the assay on MALME-3M melanoma (10 µM unless noted); 87.2% (inactive) with MDA-MB-231 breast (10 µM unless noted); 107% (inactive) in the assay with RXF 393 renal (10 µM unless noted); 103% (inactive) with SF-268 CNS (10 µM unless noted); 129% (inactive) in the assay with SF-295 CNS (10 µM unless noted); 101% (inactive) in the assay on SF-539 CNS (10 µM unless noted). Also, the growth with UACC-257 melanoma (10 µM unless noted) and in the assay with M14 melanoma (10 µM unless noted) was 99.7% (inactive) in each case.

Take `O=[N+]([O-])c1ccc2nc3c4ccccc4c4ccccc4c3nc2c1`: the growth with NCI-H23 lung (10 µM unless noted) is 81.8% (inactive); with NCI-H226 lung (10 µM unless noted) it was 41.5% (inactive); in the assay with NCI-H322M lung (10 µM unless noted) it was 92.6% (inactive); in the assay with HOP-62 NSCLC (10 µM unless noted), 90% (inactive); with NCI-H460 lung (10 µM unless noted) it was 68.4% (inactive); with HOP-92 NSCLC it was 61% (inactive). The growth with NCI-H522 lung (10 µM unless noted) was 67.2% (inactive); with A549/ATCC NSCLC it was 69.1% (inactive); with 786-0 renal (10 µM unless noted), 88.6% (inactive); with COLO 205 colon (10 µM unless noted), 71.4% (inactive); with DU-145 prostate (10 µM unless noted) it was 100% (inactive); in the assay on K-562 leukemia (10 µM unless noted) it was 67.4% (inactive). For the same compound, the growth in the assay on MALME-3M melanoma (10 µM unless noted) is 98.6% (inactive); in the assay with MDA-MB-231 breast (10 µM unless noted), 70.2% (inactive); with RXF 393 renal (10 µM unless noted), 96% (inactive); in the assay on SF-268 CNS (10 µM unless noted), 78% (inactive); in the assay on SF-295 CNS (10 µM unless noted), 107% (inactive); with SF-539 CNS (10 µM unless noted) it was 91% (inactive). Besides, the figures for the growth in the assay with UACC-257 melanoma (10 µM unless noted) and in the assay on M14 melanoma (10 µM unless noted) were 82.5% (inactive) and 90.3% (inactive), respectively.

Consider `CN(C)c1ccc2nc3ccc(=[N+](C)C)cc-3sc2c1`, for which the growth was 12.5% (inactive) and 8.52% (active) and 28% (inactive) in the assay with NCI-H23 lung (10 µM unless noted); 52.2% (inactive) and 66.6% (inactive) and 68.8% (inactive) in the assay with NCI-H226 lung (10 µM unless noted); 24.8% (inactive) and 11.7% (inactive) and 30.7% (inactive) in the assay on NCI-H322M lung (10 µM unless noted); 58.7% (inactive) and 24.6% (inactive) and 46.6% (inactive) in the assay on HOP-62 NSCLC (10 µM unless noted); 17.1% (inactive) and 13.5% (inactive) and 32.9% (inactive) with NCI-H460 lung (10 µM unless noted); 63.3% (inactive) and 43.9% (inactive) and 76.6% (inactive) in the assay with HOP-92 NSCLC. Also, the growth was 6.69% (active) and 34.6% (inactive) and 37.6% (inactive) in the assay on NCI-H522 lung (10 µM unless noted); 3.7% (active) and 3.9% (active) and 14.7% (inactive) with A549/ATCC NSCLC; 40.9% (inactive) and 45.6% (inactive) and 54.6% (inactive) in the assay with 786-0 renal (10 µM unless noted); 11.2% (inactive) and -3.25% (active) and -16.6% (active) in the assay on COLO 205 colon (10 µM unless noted); 33.3% (inactive) and 39.8% (inactive) and 87.1% (inactive) with DU-145 prostate (10 µM unless noted); 27.4% (inactive) and 41.7% (inactive) and 43.5% (inactive) in the assay with K-562 leukemia (10 µM unless noted). The growth was -30.4% (active) and -12.7% (active) and 48.8% (inactive) in the assay on MALME-3M melanoma (10 µM unless noted); 8.14% (active) and 10% (active) and 33.4% (inactive) in the assay on MDA-MB-231 breast (10 µM unless noted); 79.9% (inactive) and 65.7% (inactive) and 82.6% (inactive) in the assay on RXF 393 renal (10 µM unless noted); 27.7% (inactive) and 22.8% (inactive) and 26.2% (inactive) in the assay on SF-268 CNS (10 µM unless noted); 17.2% (inactive) and 17.6% (inactive) and 43% (inactive) in the assay on SF-295 CNS (10 µM unless noted); 28.4% (inactive) and 3.79% (active) and 15.5% (inactive) in the assay on SF-539 CNS (10 µM unless noted). The growth with UACC-257 melanoma (10 µM unless noted) was -12.8% (active) and -22.4% (active) and 17.8% (inactive); in the assay on M14 melanoma (10 µM unless noted), 2.78% (active) and 3.94% (active) and 15.5% (inactive).

For the origin of these results see PubChem BioAssay (NCI).
